# The supplement of paper PMC8728848
# Shown is part of a subset that was picked to be rich in the strongest signals.
# How the values were obtained:
# Experiment in all cases: glycan array binding signal (z-score within array); higher = stronger binding
# Details in all cases: glycan notation: IUPAC condensed, linker removed
# [1] = test system: Fuc(a1-2)[GalNAc(a1-3)]Gal(b1-3)GlcNAc(b1-2)Man(a1-3)[Fuc(a1-2)[GalNAc(a1-3)]Gal(b1-3)GlcNAc(b1-2)Man(a1-6)]Man(b1-4)GlcNAc(b1-4)GlcNAc
# Summary of the method: (§1)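 The binding signal is a Z-score computed within each array. Data were drawn from 3228 arrays in the Consortium for Functional Glycomics database, restricted to those with a known protein sequence. Scores were averaged over arrays of the same protein sequence at different concentrations or buffers, and over linkers, and negative values can be taken as non-binding.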
# [2] = test system: Fuc(a1-2)[GalNAc(a1-3)]Gal(b1-4)GlcNAc(b1-2)Man
# Summary of the method: as §1
# [3] = test system: Fuc(a1-2)[GalNAc(a1-3)]Gal(b1-4)GlcNAc(b1-6)GalNAc
# Summary of the method: as §1
# [4] = test system: Fuc(a1-2)[GalNAc(a1-3)]Gal(b1-4)GlcNAc(b1-3)Gal(b1-4)GlcNAc
# Summary of the method: as §1
# [5] = test system: Fuc(a1-2)[GalNAc(a1-3)]Gal(b1-3)GlcNAc
# Summary of the method: as §1
# [6] = test system: Fuc(a1-2)[GalNAc(a1-3)]Gal(b1-3)GlcNAc(b1-6)GalNAc
# Summary of the method: as §1
# [7] = test system: Fuc(a1-2)[GalNAc(a1-3)]Gal(b1-4)GlcNAc(b1-3)GalNAc
# Summary of the method: as §1
# [8] = test system: Fuc(a1-2)[GalNAc(a1-3)]Gal(b1-3)GlcNAc(b1-3)GalNAc
# Summary of the method: as §1
# [9] = test system: Fuc(a1-2)[GalNAc(a1-3)]Gal(b1-4)GlcNAc(b1-2)Man(a1-3)[Fuc(a1-2)[GalNAc(a1-3)]Gal(b1-4)GlcNAc(b1-2)Man(a1-6)]Man(b1-4)GlcNAc(b1-4)GlcNAc
# Summary of the method: as §1
# [10] = test system: Fuc(a1-2)[GalNAc(a1-3)]Gal(b1-4)GlcNAc(b1-3)Gal(b1-4)GlcNAc(b1-3)Gal(b1-4)GlcNAc
# Summary of the method: as §1
# PILRb (Mus musculus), Q2YSF2, sequence (Q2YSF2 entry or part of it): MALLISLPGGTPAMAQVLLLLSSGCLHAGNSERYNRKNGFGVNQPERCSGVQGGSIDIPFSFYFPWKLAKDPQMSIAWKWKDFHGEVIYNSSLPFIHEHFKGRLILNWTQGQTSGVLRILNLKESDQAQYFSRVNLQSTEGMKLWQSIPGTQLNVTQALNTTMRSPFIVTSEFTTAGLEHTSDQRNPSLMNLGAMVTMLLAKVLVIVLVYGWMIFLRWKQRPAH
# CHI3L1 (Homo sapiens), P36222, sequence (P36222 whole entry): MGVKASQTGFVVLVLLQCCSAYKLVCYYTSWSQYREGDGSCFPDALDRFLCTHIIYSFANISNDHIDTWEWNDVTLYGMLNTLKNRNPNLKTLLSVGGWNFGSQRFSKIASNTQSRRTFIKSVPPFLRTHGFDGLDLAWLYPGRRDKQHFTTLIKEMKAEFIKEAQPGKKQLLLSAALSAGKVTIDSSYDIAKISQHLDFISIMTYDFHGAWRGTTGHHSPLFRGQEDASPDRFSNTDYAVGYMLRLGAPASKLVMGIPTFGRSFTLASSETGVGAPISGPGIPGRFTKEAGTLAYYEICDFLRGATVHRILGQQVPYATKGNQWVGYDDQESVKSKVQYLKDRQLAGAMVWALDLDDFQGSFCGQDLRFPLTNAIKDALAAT
# Aggrecan (Rattus norvegicus), NP_071526, sequence (chain, as listed by the source): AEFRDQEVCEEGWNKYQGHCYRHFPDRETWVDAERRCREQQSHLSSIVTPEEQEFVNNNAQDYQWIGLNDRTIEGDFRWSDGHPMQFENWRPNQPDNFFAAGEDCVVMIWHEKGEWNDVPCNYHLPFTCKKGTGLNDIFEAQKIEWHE
# 6RG (Lolium perenne), B9U140, sequence (B9U140 entry or part of it): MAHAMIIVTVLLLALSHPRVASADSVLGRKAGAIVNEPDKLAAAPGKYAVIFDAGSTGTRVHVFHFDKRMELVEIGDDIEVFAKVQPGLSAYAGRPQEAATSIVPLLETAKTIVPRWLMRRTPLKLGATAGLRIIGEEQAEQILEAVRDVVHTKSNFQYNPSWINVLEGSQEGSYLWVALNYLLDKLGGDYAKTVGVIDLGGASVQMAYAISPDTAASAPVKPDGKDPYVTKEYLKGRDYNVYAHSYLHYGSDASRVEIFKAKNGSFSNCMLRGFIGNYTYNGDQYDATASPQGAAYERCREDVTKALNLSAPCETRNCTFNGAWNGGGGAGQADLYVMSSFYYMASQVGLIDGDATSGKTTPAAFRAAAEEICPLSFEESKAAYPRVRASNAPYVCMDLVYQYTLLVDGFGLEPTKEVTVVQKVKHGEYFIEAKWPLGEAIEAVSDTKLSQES
# Avaren (Actinomycete K97), sequence (chain, as listed by the source): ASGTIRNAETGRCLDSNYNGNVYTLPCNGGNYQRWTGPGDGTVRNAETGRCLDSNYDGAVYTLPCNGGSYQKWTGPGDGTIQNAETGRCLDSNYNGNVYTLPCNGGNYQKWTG
substance,measurement,setting,value
MpAFP RI GFP (Marinomonas primoryensis),glycan array binding signal (z-score),[1],-0.022
same,glycan array binding signal (z-score),[2],-0.489
same,glycan array binding signal (z-score),[3],-0.439
"Siglec-8 (Homo sapiens), Q9NYZ4",glycan array binding signal (z-score),[4]; mutation: R125K,-0.346
same,glycan array binding signal (z-score),[3]; mutation: R125K,-0.119
"6RG (Lolium perenne), B9U140",glycan array binding signal (z-score),[5],-0.169
Avaren (Actinomycete K97),glycan array binding signal (z-score),[6],-0.139
"CHI3L1 (Homo sapiens), P36222",glycan array binding signal (z-score),[6],-0.064
same,glycan array binding signal (z-score),[4],-0.12
same,glycan array binding signal (z-score),[7],-0.124
"Aggrecan (Rattus norvegicus), NP_071526",glycan array binding signal (z-score),[1],-0.131
"PILRb (Mus musculus), Q2YSF2",glycan array binding signal (z-score),[8],1.35
same,glycan array binding signal (z-score),[9],-0.328
same,glycan array binding signal (z-score),[10],-0.069
